From paper PMC11066047 come the findings set out here.

Test [1] concerns the target Eukaryotic translation initiation factor 3 subunit A (UniProt P38249). Briefly: cross-link between two proteins; cross-linking mass spectrometry.
Test [2] concerns the target Histone H3 (UniProt P61830). The description is as above.
The target of test [3] is Nucleolar complex protein 14 (UniProt Q99207). Briefly: cross-link between two proteins.
Test [4] concerns the target Something about silencing protein 10 (UniProt Q12136). The test is described as follows: cross-link between two proteins.
Test [5] has as its target Small ribosomal subunit protein bS1m (UniProt Q02950). Briefly: cross-link between two proteins; cross-linking mass spectrometry.
Test [6] addresses Small ribosomal subunit protein uS8m (UniProt Q03799). The description is as above.

Chain of Eukaryotic translation initiation factor 3 subunit A (P38249 whole entry): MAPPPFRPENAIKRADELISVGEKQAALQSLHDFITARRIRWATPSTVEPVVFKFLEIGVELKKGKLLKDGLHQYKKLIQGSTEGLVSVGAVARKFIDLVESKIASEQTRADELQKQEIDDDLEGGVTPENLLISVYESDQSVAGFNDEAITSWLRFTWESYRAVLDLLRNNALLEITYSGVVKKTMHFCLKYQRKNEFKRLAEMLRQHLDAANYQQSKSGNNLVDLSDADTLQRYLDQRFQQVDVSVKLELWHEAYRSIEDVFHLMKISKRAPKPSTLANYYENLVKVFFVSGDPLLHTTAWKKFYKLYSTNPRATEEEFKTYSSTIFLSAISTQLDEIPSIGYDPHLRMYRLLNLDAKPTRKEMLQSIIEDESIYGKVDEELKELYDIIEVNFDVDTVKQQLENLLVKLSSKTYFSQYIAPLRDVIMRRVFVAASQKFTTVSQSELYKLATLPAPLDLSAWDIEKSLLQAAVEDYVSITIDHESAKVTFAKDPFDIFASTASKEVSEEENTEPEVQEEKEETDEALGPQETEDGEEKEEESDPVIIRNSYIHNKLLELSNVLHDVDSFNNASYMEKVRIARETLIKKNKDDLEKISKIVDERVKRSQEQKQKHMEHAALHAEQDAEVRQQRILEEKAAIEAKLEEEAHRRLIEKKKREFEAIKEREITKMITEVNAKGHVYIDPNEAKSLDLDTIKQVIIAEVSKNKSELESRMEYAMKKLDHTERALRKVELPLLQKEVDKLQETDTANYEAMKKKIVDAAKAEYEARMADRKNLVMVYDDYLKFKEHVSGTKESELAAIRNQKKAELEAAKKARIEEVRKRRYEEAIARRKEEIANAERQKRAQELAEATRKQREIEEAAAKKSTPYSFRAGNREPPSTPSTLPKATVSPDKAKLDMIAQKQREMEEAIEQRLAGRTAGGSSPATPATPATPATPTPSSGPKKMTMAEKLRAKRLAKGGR

Regarding “Eukaryotic translation initiation factor 3 subunit B, P06103”, the “listed as a hit” value in test [1] is given as “yes”.

As for Histone H4, P02309, in test [2], the “listed as a hit” value is given as “yes”.

Regarding “Ribosomal RNA small subunit methyltransferase NEP1, Q06287”, the “listed as a hit” value in test [3] and in test [4] was “yes” throughout.

Regarding “Small ribosomal subunit protein bS18m, P40033”, the “listed as a hit” value in test [5] is given as “yes”.

For “Small ribosomal subunit protein mS23, P40496”, in test [6], the “listed as a hit” value is “yes”.
